Experimental data from PubChem BioAssay (NCI).
Compounds without any hit were thinned out: in the full panel of roughly 83,000, 20% have a hit.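 Note: values are percent growth. 100 is the growth of untreated cells, values between 100 and 0 indicate rising inhibition; between -100 and 0 indicates cell death.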 Unmarked numbers belong to inactive results. Calls of active or inactive are those of the source. The calls were made as follows: active = growth percent below 10; inactive = the rest.

These compounds were tested on HL-60(TB) leukemia (assay: NCI-60 one-dose screen, 48 h (100 = growth as untreated, 0 = no growth, -100 = all killed)). Details: 10 µM unless noted.

Row | Structure (SMILES) | growth
1 | Cc1ccccc1-n1nnc(C(=O)Nc2nc3ccc(F)cc3s2)c1C | 1.12% (active)
2 | COc1ccc(/C=C2\CCC/C(=C\c3ccc(OC)c(OC)c3)C2=O)cc1OC | 3.46% (active)
3 | Cc1ccc(NS(=O)(=O)c2ccc(-c3cnc(C4CC4)o3)cc2)cc1C | -1.17% (active)
4 | COC1=CC(c2ccc[nH]2)=N/C1=C\c1[nH]c(C)c(C)c1CCC(=O)OCc1ccccc1 | -39.1% (active)
5 | Cc1[nH]c(C(=O)Nc2cccc(OC3CCNCC3)c2)c(Cl)c1Cl | 54.9%
6 | COc1ccc2cc(C3=CC(=O)CCC3)ccc2c1 | 89.7%
7 | CN1CCN(c2nc(NCCNc3ccnc4cc(Cl)ccc34)c3ccccc3n2)CC1 | -63.3% (active)
8 | Cc1cc(NCCCCNc2ccnc3cc(Cl)ccc23)nc(Nc2ccc(C(=O)N3CCCCC3)cc2)n1 | -59.3% (active)
9 | CCOC(=O)C(CC)n1c(=O)c2cc(OC)c(OC)cc2c2cnc3[nH]ccc3c21 (stereo unspecified) | 62.1%
10 | CCCCCCCCCCCCCCCCNC(=S)N/N=C/c1ccc(OC)cc1 | 94.3%
11 | COC(=O)c1c(-c2ccccc2)csc1NC(=O)c1c(-c2ccccc2)noc1C | 28.3%
12 | O=C(N/N=C/c1cccc(O)c1O)c1ccccc1 | 19.1%
13 | CCCCC(C#N)C(N)=O (stereo unspecified) | 93.8%
14 | O=C(Nn1cnc2ccccc21)N1CCCC1 | 87.1%
15 | CN1CCCCC1CCN1c2ccccc2Sc2ccc(Br)cc21 (stereo unspecified) | 34.9%
16 | COc1ccc(C(c2cc(OC)c(OC)c(OC)c2)n2cncn2)cc1O (stereo unspecified) | -32.5% (active)
